According to the supplement of paper PMC11732987, “Enantioselective OTUD7B fragment discovery through chemoproteomics screening and high-throughput optimisation” (Communications Chemistry, 2025):

Legend:
Assay in all cases: log2 ratio of Biotin-Ahx-Ub-VS probe labelling (fragment/DMSO); higher = less target engagement (more negative = stronger competition), active = hit call of the paper (q ≤ 0.05, log2 ratio ≤ -1)
Conditions in all cases: compound concentration: 200 uM; treatment time: 3 h
[1] = biological target: T1, USP42 (UniProt Q9H9J4)
T1 sequence (whole entry): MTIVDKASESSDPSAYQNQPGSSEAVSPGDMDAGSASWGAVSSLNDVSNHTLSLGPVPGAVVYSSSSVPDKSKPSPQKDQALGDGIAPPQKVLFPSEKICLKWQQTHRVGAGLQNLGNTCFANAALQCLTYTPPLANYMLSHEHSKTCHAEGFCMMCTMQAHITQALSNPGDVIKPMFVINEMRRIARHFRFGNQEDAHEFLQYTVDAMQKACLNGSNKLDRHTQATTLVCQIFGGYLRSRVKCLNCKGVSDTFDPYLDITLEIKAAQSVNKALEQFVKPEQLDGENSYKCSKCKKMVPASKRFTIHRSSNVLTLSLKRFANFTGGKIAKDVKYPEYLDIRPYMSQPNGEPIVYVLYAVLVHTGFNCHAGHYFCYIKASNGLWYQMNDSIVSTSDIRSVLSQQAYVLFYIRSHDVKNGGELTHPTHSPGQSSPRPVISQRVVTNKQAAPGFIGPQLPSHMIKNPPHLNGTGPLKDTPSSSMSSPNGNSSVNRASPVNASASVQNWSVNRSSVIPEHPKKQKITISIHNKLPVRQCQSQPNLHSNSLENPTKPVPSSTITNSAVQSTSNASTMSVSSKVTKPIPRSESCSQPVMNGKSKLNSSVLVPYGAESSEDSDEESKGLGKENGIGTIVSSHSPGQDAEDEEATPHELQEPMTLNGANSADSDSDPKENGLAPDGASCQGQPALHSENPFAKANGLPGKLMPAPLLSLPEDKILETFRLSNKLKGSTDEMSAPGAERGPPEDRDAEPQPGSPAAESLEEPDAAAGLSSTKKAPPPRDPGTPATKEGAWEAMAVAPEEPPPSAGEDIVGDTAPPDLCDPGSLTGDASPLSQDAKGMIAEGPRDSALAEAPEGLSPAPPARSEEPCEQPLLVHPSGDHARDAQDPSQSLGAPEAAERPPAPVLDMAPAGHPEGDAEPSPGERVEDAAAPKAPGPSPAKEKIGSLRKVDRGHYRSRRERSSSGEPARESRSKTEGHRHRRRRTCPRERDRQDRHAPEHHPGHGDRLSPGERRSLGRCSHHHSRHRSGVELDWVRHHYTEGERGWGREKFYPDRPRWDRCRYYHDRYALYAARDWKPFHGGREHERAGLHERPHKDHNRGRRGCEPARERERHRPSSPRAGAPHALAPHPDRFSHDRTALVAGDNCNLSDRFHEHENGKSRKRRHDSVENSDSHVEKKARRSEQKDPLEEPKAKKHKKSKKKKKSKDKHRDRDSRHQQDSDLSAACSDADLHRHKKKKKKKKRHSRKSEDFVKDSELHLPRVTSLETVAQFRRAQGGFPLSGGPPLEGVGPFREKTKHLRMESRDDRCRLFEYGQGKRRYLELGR
Outline: (§1)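 Each value is an average log2 ratio of fragment to vehicle, tested by unpaired t-test. The underlying Spectronaut label-free quantities were global-median-normalised, and only proteins with ≥2 unique peptides were included. Triplicate HEK293T lysate samples (495 µg) were exposed to fragment at 200 µM or vehicle for 3 h, then to Biotin-Ahx-Ub-VS at 0.5 µM final for 1 h, before NeutrAvidin enrichment of labelled DUBs, LysC and trypsin digestion, and diaPASEF LC-MS/MS.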

[2] = biological target: USP46 (UniProt P62068)
Outline: as §1

[3] = biological target: T2, USP47 (UniProt Q96K76)
T2 sequence (whole entry): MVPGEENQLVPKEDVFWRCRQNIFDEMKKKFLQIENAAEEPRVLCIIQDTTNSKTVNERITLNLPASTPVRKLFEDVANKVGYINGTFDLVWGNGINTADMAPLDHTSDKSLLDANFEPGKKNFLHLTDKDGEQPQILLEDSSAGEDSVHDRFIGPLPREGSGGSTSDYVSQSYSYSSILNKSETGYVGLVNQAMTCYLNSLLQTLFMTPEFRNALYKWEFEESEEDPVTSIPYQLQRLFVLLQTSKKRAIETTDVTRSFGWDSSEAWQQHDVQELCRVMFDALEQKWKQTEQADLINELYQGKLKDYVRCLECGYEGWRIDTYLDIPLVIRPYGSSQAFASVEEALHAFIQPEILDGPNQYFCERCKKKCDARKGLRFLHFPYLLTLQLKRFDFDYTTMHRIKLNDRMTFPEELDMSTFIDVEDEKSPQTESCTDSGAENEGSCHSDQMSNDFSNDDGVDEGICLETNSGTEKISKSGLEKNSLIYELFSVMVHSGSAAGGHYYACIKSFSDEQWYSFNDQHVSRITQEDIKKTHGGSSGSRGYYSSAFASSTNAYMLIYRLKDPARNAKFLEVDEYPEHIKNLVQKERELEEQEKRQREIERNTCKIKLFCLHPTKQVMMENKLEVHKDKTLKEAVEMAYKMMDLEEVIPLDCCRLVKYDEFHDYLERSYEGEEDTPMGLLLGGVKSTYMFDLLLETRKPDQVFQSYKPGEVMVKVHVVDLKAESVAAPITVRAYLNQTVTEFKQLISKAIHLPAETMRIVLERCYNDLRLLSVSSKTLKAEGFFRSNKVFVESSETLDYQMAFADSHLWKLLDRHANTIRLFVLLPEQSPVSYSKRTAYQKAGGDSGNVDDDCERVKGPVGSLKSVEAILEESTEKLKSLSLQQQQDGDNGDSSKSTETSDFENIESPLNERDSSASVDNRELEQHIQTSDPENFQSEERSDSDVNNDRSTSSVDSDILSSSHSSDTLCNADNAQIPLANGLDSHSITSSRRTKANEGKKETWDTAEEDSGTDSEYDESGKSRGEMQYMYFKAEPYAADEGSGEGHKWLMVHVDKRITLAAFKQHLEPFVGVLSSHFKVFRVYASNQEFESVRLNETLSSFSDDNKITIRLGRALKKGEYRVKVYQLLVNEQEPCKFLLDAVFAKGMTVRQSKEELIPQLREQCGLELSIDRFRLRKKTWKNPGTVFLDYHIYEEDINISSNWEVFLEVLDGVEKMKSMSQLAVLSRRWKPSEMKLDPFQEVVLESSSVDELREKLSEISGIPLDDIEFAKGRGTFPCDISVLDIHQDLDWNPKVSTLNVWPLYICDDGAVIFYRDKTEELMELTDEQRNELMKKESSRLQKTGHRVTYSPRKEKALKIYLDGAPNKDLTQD
Outline: as §1

[4] = biological target: T3, USP48 (UniProt Q86UV5)
T3 sequence (whole entry): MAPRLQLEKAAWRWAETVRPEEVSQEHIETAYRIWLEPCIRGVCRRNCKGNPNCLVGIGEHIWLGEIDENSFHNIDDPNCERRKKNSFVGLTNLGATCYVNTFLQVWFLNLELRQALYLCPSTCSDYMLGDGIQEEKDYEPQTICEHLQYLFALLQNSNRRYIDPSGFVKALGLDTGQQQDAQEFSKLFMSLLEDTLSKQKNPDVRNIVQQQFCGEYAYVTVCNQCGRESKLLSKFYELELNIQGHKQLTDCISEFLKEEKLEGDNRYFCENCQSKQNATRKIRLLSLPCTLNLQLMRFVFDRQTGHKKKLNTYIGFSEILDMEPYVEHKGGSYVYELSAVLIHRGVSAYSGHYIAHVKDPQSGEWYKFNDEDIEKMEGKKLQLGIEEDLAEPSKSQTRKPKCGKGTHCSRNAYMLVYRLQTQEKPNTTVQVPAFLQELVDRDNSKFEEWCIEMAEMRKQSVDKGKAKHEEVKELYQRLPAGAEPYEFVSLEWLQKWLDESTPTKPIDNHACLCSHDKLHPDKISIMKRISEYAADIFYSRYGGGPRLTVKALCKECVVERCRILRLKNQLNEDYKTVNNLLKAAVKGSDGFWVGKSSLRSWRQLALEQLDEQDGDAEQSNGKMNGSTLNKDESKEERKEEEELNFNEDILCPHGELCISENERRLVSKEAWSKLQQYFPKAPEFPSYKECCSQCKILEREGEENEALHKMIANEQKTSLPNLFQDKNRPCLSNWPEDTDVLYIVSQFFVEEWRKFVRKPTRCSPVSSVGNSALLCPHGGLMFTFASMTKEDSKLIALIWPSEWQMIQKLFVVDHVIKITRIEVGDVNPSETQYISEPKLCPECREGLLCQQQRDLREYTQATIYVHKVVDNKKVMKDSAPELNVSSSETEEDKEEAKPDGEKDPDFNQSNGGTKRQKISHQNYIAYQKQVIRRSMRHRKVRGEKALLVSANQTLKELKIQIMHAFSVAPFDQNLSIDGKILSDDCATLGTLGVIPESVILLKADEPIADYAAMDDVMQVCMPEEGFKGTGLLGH
Outline: as §1

[5] = biological target: T4, USP5 (UniProt P45974)
T4 sequence (whole entry): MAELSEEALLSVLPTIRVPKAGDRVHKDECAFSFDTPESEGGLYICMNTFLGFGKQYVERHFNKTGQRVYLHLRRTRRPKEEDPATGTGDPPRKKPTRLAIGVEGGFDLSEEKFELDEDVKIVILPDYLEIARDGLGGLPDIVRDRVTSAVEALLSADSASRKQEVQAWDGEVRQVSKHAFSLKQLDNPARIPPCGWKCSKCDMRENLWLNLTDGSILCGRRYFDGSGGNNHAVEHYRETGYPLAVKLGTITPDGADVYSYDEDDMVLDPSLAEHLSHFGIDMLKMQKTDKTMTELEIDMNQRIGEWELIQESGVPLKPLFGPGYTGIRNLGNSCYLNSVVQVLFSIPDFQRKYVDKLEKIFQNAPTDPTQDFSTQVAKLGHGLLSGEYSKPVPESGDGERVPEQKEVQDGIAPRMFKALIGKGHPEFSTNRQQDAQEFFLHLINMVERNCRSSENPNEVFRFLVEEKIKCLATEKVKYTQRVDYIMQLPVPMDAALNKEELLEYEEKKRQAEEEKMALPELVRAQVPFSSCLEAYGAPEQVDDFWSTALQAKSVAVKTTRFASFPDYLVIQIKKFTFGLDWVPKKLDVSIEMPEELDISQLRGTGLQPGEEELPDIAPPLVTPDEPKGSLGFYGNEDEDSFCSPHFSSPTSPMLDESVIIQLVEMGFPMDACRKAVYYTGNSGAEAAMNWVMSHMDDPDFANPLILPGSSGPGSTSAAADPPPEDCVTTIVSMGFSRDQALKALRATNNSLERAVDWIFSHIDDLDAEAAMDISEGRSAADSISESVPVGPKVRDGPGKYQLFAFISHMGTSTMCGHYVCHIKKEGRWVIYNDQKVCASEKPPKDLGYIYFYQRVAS
Outline: as §1

[6] = biological target: USP54 (UniProt Q70EL1)
Outline: as §1

[7] = biological target: USP7 (UniProt Q93009)
Outline: as §1

[8] = biological target: T5, USP8 (UniProt P40818)
T5 sequence (whole entry): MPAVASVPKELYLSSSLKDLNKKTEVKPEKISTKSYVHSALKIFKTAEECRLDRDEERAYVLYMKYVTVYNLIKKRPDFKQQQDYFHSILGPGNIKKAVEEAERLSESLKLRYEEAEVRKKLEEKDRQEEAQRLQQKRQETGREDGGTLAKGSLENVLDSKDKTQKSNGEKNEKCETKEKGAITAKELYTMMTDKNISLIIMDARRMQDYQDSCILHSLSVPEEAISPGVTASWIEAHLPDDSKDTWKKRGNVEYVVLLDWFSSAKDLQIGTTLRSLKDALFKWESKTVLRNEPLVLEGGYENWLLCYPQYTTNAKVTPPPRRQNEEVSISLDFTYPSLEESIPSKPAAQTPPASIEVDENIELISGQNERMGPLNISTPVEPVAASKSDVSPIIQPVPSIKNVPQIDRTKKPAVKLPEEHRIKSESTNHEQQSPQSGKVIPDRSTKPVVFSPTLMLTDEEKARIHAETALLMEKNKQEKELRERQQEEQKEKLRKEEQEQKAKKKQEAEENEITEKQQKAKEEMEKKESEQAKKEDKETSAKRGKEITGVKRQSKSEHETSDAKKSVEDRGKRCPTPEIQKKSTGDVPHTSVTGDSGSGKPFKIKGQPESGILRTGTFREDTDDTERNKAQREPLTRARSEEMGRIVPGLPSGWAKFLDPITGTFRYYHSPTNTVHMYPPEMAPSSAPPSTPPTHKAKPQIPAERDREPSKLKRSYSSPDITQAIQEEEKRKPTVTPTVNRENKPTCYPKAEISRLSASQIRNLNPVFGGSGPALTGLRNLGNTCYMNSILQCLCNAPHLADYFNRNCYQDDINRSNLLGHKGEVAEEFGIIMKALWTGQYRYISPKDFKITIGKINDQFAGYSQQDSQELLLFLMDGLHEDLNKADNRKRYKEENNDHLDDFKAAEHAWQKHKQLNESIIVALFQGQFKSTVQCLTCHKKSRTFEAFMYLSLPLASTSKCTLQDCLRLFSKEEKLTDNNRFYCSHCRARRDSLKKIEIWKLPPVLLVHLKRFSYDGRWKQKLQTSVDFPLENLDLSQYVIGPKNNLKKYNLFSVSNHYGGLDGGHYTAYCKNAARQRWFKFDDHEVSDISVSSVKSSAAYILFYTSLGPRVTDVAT
Outline: as §1

[9] = biological target: USP9X (UniProt Q93008)
Outline: as §1

[10] = biological target: UniProt O00487
Outline: as §1

Measured: log2 ratio of Biotin-Ahx-Ub-VS probe labelling

USP9X, sequence (Q93008 whole entry): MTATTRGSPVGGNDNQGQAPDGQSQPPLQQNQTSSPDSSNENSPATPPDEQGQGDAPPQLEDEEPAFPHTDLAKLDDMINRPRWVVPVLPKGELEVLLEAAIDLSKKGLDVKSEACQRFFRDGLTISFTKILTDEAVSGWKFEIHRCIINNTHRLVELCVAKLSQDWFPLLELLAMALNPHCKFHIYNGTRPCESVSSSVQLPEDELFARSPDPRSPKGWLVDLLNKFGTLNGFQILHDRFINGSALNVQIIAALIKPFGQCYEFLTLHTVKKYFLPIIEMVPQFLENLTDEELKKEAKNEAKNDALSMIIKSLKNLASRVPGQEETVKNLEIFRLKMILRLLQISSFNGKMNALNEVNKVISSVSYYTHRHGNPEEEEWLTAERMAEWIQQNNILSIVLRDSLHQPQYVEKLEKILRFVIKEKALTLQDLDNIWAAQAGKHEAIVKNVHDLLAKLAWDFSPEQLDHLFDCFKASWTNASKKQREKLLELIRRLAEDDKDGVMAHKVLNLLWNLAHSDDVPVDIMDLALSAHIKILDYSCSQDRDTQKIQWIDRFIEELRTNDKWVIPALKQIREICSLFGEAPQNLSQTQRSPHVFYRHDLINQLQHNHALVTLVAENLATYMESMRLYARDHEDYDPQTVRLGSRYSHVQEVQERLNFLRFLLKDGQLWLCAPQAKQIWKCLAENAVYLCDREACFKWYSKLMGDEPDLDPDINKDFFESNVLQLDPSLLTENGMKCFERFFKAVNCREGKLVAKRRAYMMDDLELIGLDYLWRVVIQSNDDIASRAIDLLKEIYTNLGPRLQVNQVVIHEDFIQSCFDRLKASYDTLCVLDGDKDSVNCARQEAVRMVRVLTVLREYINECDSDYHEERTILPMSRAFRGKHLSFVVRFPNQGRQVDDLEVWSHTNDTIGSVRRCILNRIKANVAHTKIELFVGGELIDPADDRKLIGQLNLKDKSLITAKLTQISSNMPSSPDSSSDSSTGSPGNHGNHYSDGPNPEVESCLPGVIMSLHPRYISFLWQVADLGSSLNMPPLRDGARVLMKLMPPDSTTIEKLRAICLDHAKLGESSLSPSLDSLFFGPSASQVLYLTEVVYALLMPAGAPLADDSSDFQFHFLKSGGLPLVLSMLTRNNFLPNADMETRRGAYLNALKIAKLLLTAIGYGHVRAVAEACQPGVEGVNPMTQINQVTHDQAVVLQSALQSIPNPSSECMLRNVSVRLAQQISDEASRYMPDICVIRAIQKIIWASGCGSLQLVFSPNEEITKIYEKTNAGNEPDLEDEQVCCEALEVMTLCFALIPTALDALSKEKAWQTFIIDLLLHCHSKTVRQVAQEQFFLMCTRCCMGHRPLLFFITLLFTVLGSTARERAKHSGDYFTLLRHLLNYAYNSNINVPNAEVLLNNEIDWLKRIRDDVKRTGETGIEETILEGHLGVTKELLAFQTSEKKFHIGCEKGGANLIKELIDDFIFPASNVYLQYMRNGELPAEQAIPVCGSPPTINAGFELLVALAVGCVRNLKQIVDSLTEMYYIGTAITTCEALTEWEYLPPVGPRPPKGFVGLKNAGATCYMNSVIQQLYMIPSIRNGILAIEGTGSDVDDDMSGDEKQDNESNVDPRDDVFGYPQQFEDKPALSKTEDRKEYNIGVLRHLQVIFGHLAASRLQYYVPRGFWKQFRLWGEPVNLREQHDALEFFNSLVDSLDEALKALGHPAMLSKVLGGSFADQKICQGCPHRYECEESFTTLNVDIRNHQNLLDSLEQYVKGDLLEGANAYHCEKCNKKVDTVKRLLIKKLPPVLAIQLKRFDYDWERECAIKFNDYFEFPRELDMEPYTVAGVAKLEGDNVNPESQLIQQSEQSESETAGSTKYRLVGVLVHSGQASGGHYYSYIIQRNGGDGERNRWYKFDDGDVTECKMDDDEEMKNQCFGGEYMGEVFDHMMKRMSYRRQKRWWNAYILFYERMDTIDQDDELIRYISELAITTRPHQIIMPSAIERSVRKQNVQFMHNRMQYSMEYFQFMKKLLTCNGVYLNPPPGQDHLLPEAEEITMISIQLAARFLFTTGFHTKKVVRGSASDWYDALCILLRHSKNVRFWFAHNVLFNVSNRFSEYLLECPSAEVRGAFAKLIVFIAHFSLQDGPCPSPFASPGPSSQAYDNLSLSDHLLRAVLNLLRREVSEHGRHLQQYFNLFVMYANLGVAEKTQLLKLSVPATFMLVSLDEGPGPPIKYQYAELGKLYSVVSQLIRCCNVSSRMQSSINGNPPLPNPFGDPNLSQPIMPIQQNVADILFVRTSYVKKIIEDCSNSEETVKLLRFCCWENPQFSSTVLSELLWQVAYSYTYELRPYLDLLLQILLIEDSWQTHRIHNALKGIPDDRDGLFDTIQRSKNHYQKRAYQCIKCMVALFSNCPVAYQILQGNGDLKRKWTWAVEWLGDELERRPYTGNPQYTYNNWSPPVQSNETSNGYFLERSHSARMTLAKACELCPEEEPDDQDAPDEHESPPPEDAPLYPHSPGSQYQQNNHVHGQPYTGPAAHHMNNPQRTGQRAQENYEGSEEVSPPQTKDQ
USP46, sequence (P62068 whole entry): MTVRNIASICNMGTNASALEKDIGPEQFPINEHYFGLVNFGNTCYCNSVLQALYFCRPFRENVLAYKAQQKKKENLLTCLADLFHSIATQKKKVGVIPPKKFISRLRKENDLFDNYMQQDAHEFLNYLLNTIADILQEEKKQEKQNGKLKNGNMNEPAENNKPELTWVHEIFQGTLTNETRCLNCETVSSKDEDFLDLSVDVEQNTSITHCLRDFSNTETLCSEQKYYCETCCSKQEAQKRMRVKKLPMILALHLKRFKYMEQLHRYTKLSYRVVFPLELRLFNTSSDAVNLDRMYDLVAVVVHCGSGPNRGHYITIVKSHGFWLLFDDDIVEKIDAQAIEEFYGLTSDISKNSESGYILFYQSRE
USP7, sequence (Q93009 whole entry, looked up): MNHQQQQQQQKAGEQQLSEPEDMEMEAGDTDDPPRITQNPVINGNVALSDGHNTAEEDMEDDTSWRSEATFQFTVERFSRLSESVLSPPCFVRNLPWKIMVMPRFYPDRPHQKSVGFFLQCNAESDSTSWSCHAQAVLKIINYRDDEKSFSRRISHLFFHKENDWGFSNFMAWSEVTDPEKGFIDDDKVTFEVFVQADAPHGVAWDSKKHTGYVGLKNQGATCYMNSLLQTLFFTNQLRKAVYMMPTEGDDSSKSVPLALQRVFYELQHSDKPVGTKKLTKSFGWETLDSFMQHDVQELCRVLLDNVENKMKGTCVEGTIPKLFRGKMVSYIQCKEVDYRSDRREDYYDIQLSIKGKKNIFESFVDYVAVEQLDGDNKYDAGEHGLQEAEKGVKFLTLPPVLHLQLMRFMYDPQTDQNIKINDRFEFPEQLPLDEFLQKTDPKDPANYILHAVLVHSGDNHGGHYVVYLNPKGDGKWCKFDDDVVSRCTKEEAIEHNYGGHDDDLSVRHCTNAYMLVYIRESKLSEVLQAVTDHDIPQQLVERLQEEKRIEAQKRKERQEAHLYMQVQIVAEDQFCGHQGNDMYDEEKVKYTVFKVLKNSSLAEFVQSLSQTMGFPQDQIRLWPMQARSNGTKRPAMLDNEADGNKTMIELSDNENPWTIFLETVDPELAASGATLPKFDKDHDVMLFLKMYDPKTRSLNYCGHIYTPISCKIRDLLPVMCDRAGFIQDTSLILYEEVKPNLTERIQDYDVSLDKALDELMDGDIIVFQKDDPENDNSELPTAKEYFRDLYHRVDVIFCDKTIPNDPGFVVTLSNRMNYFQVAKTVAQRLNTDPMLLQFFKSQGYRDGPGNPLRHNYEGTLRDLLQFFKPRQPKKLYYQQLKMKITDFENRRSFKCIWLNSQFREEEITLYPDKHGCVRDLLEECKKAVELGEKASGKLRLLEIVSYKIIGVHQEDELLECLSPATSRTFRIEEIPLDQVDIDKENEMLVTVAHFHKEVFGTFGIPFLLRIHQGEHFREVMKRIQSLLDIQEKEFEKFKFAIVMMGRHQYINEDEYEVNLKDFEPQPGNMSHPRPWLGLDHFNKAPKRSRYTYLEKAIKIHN
UniProt O00487, sequence (O00487 whole entry): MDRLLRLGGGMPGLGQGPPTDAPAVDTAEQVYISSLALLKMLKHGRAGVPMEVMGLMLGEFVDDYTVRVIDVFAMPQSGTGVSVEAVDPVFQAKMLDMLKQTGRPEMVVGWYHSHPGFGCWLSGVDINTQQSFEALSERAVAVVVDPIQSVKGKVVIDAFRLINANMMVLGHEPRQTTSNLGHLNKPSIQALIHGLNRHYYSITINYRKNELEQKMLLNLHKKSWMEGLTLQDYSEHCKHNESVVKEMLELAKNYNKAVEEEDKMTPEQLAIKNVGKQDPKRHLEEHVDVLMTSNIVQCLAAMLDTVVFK

NS(=O)(=O)c1ccc(Cl)c(NC(=O)CCl)c1
inactive: [1] 0.0225 | [2] -0.123 | [3] -0.247 | [4] -0.536 | [5] 0.233 | [6] -0.00214 | [7] -0.207 | [8] -0.125 | [9] -0.31 | [10] -0.0819
